Inconclusive results are not listed. Entries that show only a call come without a potency. A number with no mark means an inactive call. Calls of active or inactive are those of the source. Calls follow the shape of the dose curve; as a rule, active = well fitted inhibition curve with a large enough effect; inconclusive = small, poorly fitted or top-dose-only effect; inactive = no such curve, though single readings can be large or run the other way.

Assay [1] concerns Zika virus NS2B-NS3 protease (unlinked complex). The experiment in a line: Primary screen GU Rhodamine qHTS for Zika virus inhibitors: Unlinked NS2B-NS3 protease assay (AID 1347159). Also: nearly all actives have a fitted effect of over 60% in size. The method, boiled down:
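Compounds, tested up to 114 microM, were incubated for 15 minutes with 25 nM unlinked NS2B-NS3 protease at pH 8.0. Cleavage of 1.5 microM Rhodamine110 substrate was then followed by fluorescence for 15 minutes.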
(In general: Quantitative high-throughput screening tests each substance at several concentrations.)

Assay [2] concerns Zika virus NS2B-NS3 protease (linked construct). The assay can be described thus: Primary screen NINDS Rhodamine qHTS for Zika virus inhibitors (AID 1347160). Also: nearly all actives have a fitted effect of over 55% in size. A digest of the protocol:
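Percent inhibition, normalized to uninhibited and enzyme-free controls, is fitted to a 4-parameter Hill equation. Fluorescence change comes from a 15-min cleavage of 1.5 microM bis-peptide Rhodamine110 substrate by 25 nM linked NS2B-NS3 at room temperature.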

For `CC(=O)OC1C(OC(=O)c2ccccc2)C2C(C)(C)CC(=O)CC2(C)C23CCC(C)(C2)C(O)CC13` (stereo not drawn), the Potency result in assay [1] and in assay [2] was “inactive” throughout.
With `CC1(C)CC[C@]2(C(=O)O[C@@H]3O[C@H](CO)[C@@H](O)[C@H](O)[C@H]3O)CC[C@]3(C)C(=CCC4[C@@]5(C)CC[C@H](O[C@@H]6O[C@H](C(=O)O)[C@@H](O)[C@H](O)[C@H]6O)[C@@](C)(CO)C5CC[C@]43C)C2C1` (stereo partly drawn), the Potency entry in assay [1] and in assay [2] was “inactive” throughout.
On to `CCOc1cc(N2CCC(O)CC2)ccc1Nc1ncc2c(n1)N(C1CCCC1)CCC(=O)N2C`, for which the Potency entry in assay [1] and in assay [2] was “inactive” each time.
Consider `C=CC1(C)C=C2CCC3C(C)(C)C(O[C@@H]4O[C@@H](CO)[C@H](O)[C@H]4O)CCC3(C)C2CC1O[C@@H]1O[C@H](C)[C@H](O)[C@H](O)[C@H]1O` (stereo partly drawn), for which the Potency entry in assay [1] and in assay [2] was “inactive” throughout.
Regarding `C=C(C)C1CCC2(C(=O)O)CCC3(C(=O)O)C(CCC4C5(C)CCC(O)C(C)(C(=O)O)C5CCC43C)C12` (stereo not drawn), the Potency entry in assay [1] and in assay [2] was “inactive” each time.
In the case of `COc1c2c(c(C)c3c1C(=O)OC3)O[C@@]1(C)CC(O)C(C(C)(C)O)[C@](C)(CCC(=O)O)[C@H]1C2` (stereo partly drawn), the Potency result in assay [1] and in assay [2] was “inactive” throughout.
Take `CC1(C)CC[C@]2(C(=O)O[C@@H]3O[C@H](CO)[C@@H](O)[C@H](O)[C@H]3O)CC[C@]3(C)C(=CCC4[C@@]5(C)C[C@@H](O)[C@H](O)C(C)(C)C5[C@H](O)C[C@]43C)[C@@H]2[C@@H]1O` (stereo partly drawn): the Potency result in assay [1] and in assay [2] was “inactive” throughout.
`O=C(O)c1cc2cccc([N+](=O)[O-])c2[nH]1`: the Potency result in assay [1] and in assay [2] was “inactive” throughout.
Turning to `C=C1CCCC2(C)CC3(OC)OC(=O)C(C)=C3CC12` (stereo not drawn), the Potency result in assay [1] and in assay [2] was “inactive” in each case.
Consider `CCOC(=O)CCN(C(=O)c1ccc2c(c1)nc(CNc1ccc(C(=N)N)cc1)n2C)c1ccccn1`, for which the Potency result in assay [1] and in assay [2] was “inactive” in each case.
Consider `O=C(/C=C/c1cccc(S(=O)(=O)Nc2ccccc2)c1)NO`, for which the Potency entry in assay [1] and in assay [2] was “inactive” throughout.
On to `CN[C@@H]1[C@H](O[C@H]2[C@H](O[C@@H]3[C@@H](O)[C@H](O)[C@@H](N=C(N)N)[C@H](O)[C@H]3N=C(N)N)O[C@@H](C)[C@]2(O)C=O)O[C@@H](CO)[C@H](O)[C@H]1O`, for which the Potency result in assay [1] and in assay [2] was “inactive” each time.
In the case of `CC(=O)NCC(=O)N1C2CCC1c1cc(Nc3ncc(C(F)(F)F)c(NC4CCC4)n3)ccc12` (stereo not drawn), the Potency entry in assay [1] and in assay [2] was “inactive” throughout.
For `COC(=O)C1=CO[C@@H](O[C@@H]2O[C@H](CO)[C@@H](O)[C@H](O)[C@H]2O)[C@H]2[C@@H]1C=C[C@@]21C=C([C@H](C)O)C(=O)O1`, the Potency entry in assay [1] and in assay [2] was “inactive” throughout.
`Cn1nnc(-c2ccc(-c3ccc(N4C[C@H](COP(=O)(O)O)OC4=O)cc3F)cn2)n1`: the Potency result in assay [1] and in assay [2] was “inactive” each time.
For the compound `O=C(c1cc2c(cc1F)OC(c1ccc(F)cc1)(c1ccc(Cl)cc1Cl)O2)N1CCOCC1` (stereo not drawn), the Potency entry in assay [1] and in assay [2] was “inactive” each time.
Take `COCCOc1cnc2ccn([C@H](C)c3nnc4c(F)cc(-c5cnn(C)c5)cn34)c(=O)c2c1`: the Potency entry in assay [1] and in assay [2] was “inactive” each time.
Take `Nc1nc2c(ncn2[C@@H]2O[C@@H]3COP(=O)(O)O[C@H]3[C@H]2O)c(=O)[nH]1`: the Potency entry in assay [1] and in assay [2] was “inactive” each time.
For the compound `CC(C)c1cc(C(=O)N2CC[C@H](NC(=O)C3CC3)C2)n[nH]1`, the Potency result in assay [1] and in assay [2] was “inactive” each time.
For `CC1=CC(=O)CC(C)(C)[C@@]1(O)CC[C@@H](C)O[C@@H]1O[C@H](CO)[C@@H](O)[C@H](O)[C@H]1O`, the Potency entry in assay [1] and in assay [2] was “inactive” throughout.
As for `O=C1CC2(CCCC2)[C@H](O)C(=O)N1CCCCN1CCN(c2ncccn2)CC1`, the Potency result in assay [1] and in assay [2] was “inactive” throughout.
For the compound `Cc1ccc([N+](=O)[O-])cc1S(=O)(=O)N(C)/N=C/c1cnc2ccc(Br)cn12`, the Potency entry in assay [1] and in assay [2] was “inactive” throughout.
Consider `CC1(C)CC2C=C(C(=O)O)C3COC(=O)C(O)(CO)C23C1` (stereo not drawn), for which the Potency entry in assay [1] and in assay [2] was “inactive” in each case.
Turning to `CC(C)(O)/C=C/C1=CC(=O)[C@@](C)(O)C[C@H]1O`, the Potency entry in assay [1] and in assay [2] was “inactive” each time.
For the compound `CC(C)(O[C@@H]1O[C@H](CO)[C@@H](O)[C@H](O)[C@H]1O)C(OC(=O)/C=C\c1ccc(O)cc1)C(=O)OCc1ccc(O[C@@H]2O[C@H](CO)[C@@H](O)[C@H](O)[C@H]2O)cc1` (stereo partly drawn), the Potency entry in assay [1] and in assay [2] was “inactive” throughout.
For the compound `CC1COC(Nc2ccc3ncnc(Nc4ccc(OCc5nccs5)c(Cl)c4)c3c2)=N1` (stereo not drawn), the Potency result in assay [1] and in assay [2] was “inactive” throughout.
With `Cn1c(=O)n(-c2ccc(C(C)(C)C#N)cc2)c2c3cc(C#Cc4cccnc4)ccc3ncc21`, the Potency entry in assay [1] and in assay [2] was “inactive” throughout.
As for `CCCC(=O)C1CCN(c2ncnc3c2CN(C(=O)c2ccc(-c4ccccc4)cc2)CC3)CC1`, the Potency result in assay [1] and in assay [2] was “inactive” in each case.
As to `CCC(=O)O[C@H]1C(C)(C)[C@H]([C@@H](O)C(=O)OC)[C@]2(C)C(=O)[C@@]1(O)[C@H]1O[C@]13C1CC(=O)O[C@@H](c4ccoc4)[C@]1(C)CCC32` (stereo partly drawn), the Potency result in assay [1] and in assay [2] was “inactive” each time.

Source of the values: PubChem BioAssay (NCATS).
